Residual activity data for six molecules are collected here from ChEMBL document CHEMBL2218924, “A broad activity screen in support of a chemogenomic map for kinase signalling research and drug discovery” (Biochem J, 2013).

The target of assay [1] is T1, Muscle, skeletal receptor tyrosine-protein kinase (Homo sapiens) (UniProt O15146).
T1 sequence (whole entry): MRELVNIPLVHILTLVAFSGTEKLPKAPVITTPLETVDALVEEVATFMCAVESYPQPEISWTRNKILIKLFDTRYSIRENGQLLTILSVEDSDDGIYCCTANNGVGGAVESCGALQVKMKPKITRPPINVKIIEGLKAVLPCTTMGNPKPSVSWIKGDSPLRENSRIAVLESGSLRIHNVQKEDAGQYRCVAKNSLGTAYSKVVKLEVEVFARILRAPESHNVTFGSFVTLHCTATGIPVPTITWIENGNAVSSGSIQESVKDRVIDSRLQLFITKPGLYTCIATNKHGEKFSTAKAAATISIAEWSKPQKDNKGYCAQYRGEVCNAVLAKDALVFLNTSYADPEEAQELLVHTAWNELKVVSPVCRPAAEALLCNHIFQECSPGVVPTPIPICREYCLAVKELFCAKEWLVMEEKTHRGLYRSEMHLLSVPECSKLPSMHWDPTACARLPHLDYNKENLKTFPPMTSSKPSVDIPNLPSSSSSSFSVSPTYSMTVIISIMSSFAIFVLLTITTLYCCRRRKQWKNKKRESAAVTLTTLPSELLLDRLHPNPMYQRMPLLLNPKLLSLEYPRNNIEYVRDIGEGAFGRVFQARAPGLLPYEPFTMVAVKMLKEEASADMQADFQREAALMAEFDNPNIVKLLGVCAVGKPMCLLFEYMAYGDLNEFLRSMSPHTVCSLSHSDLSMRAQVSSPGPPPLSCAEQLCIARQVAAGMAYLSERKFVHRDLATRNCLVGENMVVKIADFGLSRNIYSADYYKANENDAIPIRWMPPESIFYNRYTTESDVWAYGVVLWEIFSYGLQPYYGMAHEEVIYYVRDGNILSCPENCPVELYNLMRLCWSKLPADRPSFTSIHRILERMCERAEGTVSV
To be noted: at 1 µM.

The target in assay [2] is T1, Muscle, skeletal receptor tyrosine-protein kinase (Homo sapiens). To be noted: at 10 µM.
Assay [3] deals with T2, Serine/threonine-protein kinase Nek11 (Homo sapiens) (UniProt Q8NG66).
T2 sequence (whole entry): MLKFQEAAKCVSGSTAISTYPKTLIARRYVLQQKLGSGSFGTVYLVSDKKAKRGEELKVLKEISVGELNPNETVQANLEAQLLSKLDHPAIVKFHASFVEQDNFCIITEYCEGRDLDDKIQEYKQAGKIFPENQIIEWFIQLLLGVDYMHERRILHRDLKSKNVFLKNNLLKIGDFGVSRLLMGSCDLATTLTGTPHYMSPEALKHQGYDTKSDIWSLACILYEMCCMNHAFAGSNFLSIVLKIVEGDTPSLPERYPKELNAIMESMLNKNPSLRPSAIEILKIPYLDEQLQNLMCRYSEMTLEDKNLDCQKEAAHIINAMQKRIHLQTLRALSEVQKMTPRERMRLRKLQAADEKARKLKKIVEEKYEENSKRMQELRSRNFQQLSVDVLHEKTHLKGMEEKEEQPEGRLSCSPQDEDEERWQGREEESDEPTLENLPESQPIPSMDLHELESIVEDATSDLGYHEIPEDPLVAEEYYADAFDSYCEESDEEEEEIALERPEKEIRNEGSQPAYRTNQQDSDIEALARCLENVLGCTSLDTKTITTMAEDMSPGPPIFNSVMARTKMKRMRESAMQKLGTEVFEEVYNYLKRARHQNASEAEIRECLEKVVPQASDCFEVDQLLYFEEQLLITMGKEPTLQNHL
As to conditions: at 1 µM.

Assay [4] concerns the target T2, Serine/threonine-protein kinase Nek11 (Homo sapiens). As to conditions: at 10 µM.
In assay [5] the target is T3, Serine/threonine-protein kinase Nek3 (Homo sapiens) (UniProt P51956).
T3 sequence (whole entry): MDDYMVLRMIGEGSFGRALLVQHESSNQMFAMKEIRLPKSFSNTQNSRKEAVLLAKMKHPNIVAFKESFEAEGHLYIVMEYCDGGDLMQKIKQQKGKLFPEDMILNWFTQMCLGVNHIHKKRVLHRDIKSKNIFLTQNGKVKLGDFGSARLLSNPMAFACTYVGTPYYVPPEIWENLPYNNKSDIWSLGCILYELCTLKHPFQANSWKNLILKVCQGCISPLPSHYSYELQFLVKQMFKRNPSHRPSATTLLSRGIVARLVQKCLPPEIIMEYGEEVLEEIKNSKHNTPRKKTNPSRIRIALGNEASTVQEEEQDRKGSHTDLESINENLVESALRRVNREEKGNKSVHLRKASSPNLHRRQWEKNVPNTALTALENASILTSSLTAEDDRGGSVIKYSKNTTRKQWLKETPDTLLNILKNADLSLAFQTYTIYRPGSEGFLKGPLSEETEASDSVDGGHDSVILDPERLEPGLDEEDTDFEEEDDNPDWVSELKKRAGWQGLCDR
As to conditions: at 1 µM.

The target of assay [6] is Serine/threonine-protein kinase tousled-like 2 (Homo sapiens) (UniProt Q86UE8). To be noted: at 1 µM.
Sequence of Serine/threonine-protein kinase tousled-like 2 (Homo sapiens) (Q86UE8 whole entry, looked up): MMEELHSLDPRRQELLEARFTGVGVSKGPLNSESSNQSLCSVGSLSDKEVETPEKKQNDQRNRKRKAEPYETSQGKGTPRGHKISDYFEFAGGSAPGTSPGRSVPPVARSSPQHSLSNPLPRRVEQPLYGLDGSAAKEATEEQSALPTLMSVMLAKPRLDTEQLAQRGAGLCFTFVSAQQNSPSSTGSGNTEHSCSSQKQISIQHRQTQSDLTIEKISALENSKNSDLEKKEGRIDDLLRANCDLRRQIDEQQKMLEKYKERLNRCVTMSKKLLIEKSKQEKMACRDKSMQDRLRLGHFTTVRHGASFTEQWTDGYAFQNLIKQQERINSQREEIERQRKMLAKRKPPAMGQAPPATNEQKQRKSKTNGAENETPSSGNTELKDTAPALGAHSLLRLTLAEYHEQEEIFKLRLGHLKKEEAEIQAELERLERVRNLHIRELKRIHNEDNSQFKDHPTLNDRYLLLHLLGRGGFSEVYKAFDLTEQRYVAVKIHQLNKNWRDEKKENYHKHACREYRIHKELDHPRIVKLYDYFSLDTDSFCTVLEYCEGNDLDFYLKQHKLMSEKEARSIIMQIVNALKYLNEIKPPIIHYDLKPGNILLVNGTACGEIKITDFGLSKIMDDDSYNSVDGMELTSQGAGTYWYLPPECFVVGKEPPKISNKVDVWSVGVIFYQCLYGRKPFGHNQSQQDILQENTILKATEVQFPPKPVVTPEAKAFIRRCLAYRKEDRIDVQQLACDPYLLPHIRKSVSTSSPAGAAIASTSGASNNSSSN
For assay [7] the target is unchanged. To be noted: at 10 µM.
Assay [8] has as its target T4, Tyrosine-protein kinase Tec (Homo sapiens) (UniProt P42680).
T4 sequence (whole entry): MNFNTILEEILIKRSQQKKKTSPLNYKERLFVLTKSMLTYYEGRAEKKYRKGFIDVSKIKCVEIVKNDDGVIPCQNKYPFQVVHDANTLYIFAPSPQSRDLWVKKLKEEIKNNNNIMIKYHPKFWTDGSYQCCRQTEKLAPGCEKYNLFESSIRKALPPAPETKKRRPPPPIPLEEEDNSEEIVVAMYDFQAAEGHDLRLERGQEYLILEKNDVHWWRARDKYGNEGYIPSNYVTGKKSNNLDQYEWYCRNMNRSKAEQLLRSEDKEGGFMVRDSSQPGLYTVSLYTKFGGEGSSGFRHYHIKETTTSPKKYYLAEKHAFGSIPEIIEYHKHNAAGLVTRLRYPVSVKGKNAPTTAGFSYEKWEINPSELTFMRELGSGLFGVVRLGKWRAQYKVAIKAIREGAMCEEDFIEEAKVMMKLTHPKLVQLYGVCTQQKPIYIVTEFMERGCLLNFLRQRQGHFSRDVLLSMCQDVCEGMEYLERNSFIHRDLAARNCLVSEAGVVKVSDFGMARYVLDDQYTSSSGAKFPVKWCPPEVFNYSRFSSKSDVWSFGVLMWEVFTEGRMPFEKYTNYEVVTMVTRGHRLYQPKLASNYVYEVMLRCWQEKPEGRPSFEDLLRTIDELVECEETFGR
To be noted: at 1 µM.

The target in assay [9] is T4, Tyrosine-protein kinase Tec (Homo sapiens). As to conditions: at 10 µM.
In assay [10] the target is High affinity nerve growth factor receptor (Homo sapiens) (UniProt P04629). To be noted: at 1 µM.
Sequence of High affinity nerve growth factor receptor (Homo sapiens) (P04629 33-796 limits assumed): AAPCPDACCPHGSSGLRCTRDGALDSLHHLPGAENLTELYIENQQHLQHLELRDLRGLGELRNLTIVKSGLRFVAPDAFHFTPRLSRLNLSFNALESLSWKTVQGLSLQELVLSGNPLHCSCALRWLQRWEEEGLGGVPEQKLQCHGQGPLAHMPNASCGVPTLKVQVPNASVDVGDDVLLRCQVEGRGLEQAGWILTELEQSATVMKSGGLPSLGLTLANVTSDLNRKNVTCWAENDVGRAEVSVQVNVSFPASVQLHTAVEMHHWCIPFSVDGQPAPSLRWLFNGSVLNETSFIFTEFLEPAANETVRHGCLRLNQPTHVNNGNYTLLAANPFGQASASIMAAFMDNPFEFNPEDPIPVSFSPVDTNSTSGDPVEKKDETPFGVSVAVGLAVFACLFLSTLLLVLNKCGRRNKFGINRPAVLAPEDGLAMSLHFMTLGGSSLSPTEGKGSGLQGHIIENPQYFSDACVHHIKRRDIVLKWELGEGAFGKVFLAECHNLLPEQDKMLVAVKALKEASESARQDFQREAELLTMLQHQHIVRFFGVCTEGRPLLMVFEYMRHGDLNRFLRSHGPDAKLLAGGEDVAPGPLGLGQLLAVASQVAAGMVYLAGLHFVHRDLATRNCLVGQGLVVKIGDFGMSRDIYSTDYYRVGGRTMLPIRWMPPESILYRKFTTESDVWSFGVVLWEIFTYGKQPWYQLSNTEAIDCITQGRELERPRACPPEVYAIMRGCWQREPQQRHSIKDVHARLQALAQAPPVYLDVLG
Assay [11] has the same target. To be noted: at 10 µM.
The target in assay [12] is T5, Serine/threonine-protein kinase Nek2 (Homo sapiens) (UniProt P51955).
T5 sequence (whole entry): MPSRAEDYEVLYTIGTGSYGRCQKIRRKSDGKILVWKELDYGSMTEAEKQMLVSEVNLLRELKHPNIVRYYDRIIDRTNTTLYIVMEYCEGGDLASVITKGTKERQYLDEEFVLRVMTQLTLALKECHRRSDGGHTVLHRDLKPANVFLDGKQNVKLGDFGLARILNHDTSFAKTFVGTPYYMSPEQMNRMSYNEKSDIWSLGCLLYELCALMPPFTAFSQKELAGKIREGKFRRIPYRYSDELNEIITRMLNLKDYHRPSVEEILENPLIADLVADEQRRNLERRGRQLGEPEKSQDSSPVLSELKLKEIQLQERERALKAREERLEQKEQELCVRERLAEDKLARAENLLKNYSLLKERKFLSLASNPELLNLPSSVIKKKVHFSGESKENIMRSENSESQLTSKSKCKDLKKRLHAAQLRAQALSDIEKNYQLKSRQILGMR
To be noted: at 1 µM.

The target in assay [13] is T5, Serine/threonine-protein kinase Nek2 (Homo sapiens). As to conditions: at 10 µM.
Assay [14] deals with T3, Serine/threonine-protein kinase Nek3 (Homo sapiens). As to conditions: at 10 µM.
Assay [15] concerns the target T6, Testis-specific serine/threonine-protein kinase 1 (Homo sapiens) (UniProt Q9BXA7).
T6 sequence (whole entry): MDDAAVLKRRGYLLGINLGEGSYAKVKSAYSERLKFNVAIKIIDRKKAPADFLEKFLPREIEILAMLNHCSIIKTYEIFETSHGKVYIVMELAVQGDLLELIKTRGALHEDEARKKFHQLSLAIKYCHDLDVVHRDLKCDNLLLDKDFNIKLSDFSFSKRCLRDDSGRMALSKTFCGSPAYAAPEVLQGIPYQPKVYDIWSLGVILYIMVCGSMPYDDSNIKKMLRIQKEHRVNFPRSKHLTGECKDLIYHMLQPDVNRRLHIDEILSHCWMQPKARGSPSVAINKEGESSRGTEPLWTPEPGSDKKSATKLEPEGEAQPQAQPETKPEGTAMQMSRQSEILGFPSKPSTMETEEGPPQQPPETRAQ
As to conditions: at 1 µM.

Assay [16] addresses T6, Testis-specific serine/threonine-protein kinase 1 (Homo sapiens). As to conditions: at 10 µM.
The target in assay [17] is T7, Testis-specific serine/threonine-protein kinase 2 (Homo sapiens) (UniProt Q96PF2).
T7 sequence (whole entry): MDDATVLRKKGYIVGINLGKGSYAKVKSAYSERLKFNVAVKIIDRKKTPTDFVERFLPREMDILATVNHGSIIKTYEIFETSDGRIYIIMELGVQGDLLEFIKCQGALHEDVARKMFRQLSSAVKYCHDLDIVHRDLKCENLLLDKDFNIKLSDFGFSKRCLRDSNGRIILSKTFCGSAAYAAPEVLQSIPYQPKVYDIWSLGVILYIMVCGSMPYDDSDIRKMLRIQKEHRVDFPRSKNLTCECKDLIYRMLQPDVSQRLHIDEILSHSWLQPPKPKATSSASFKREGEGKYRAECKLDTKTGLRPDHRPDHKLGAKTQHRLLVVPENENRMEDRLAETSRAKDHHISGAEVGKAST
To be noted: at 10 µM.

Assay [18] concerns the target Angiopoietin-1 receptor (Homo sapiens) (UniProt Q02763). As to conditions: at 1 µM.
Assay [19] shares this target. As to conditions: at 10 µM.
For assay [20], the target named is BDNF/NT-3 growth factors receptor (Homo sapiens) (UniProt Q16620). To be noted: at 1 µM.
Sequence of BDNF/NT-3 growth factors receptor (Homo sapiens) (Q16620 32-822 limits assumed): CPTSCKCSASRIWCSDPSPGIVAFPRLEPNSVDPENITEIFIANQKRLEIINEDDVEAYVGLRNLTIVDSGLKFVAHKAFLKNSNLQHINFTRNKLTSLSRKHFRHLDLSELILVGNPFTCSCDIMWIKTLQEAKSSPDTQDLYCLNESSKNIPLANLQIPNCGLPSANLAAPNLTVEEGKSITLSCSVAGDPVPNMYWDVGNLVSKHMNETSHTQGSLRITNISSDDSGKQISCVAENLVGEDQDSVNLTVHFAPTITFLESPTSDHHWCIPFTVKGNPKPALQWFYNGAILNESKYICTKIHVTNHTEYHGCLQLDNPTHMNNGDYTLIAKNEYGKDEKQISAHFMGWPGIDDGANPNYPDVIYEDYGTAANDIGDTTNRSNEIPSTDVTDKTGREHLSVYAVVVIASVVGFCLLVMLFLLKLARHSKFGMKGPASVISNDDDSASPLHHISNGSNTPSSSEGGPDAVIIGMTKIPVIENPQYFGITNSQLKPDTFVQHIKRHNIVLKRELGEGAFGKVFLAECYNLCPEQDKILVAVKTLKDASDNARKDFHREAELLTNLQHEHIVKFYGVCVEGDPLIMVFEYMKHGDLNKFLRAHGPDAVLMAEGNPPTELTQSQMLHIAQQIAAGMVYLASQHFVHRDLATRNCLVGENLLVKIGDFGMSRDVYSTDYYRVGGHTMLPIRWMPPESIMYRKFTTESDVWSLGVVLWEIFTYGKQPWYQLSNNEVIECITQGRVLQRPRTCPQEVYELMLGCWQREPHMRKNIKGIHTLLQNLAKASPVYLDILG

Structures are written as SMILES.

By residual activity is commonly meant the signal under treatment as a percentage of the control signal.

Sequence of Angiopoietin-1 receptor (Homo sapiens) (Q02763 whole entry): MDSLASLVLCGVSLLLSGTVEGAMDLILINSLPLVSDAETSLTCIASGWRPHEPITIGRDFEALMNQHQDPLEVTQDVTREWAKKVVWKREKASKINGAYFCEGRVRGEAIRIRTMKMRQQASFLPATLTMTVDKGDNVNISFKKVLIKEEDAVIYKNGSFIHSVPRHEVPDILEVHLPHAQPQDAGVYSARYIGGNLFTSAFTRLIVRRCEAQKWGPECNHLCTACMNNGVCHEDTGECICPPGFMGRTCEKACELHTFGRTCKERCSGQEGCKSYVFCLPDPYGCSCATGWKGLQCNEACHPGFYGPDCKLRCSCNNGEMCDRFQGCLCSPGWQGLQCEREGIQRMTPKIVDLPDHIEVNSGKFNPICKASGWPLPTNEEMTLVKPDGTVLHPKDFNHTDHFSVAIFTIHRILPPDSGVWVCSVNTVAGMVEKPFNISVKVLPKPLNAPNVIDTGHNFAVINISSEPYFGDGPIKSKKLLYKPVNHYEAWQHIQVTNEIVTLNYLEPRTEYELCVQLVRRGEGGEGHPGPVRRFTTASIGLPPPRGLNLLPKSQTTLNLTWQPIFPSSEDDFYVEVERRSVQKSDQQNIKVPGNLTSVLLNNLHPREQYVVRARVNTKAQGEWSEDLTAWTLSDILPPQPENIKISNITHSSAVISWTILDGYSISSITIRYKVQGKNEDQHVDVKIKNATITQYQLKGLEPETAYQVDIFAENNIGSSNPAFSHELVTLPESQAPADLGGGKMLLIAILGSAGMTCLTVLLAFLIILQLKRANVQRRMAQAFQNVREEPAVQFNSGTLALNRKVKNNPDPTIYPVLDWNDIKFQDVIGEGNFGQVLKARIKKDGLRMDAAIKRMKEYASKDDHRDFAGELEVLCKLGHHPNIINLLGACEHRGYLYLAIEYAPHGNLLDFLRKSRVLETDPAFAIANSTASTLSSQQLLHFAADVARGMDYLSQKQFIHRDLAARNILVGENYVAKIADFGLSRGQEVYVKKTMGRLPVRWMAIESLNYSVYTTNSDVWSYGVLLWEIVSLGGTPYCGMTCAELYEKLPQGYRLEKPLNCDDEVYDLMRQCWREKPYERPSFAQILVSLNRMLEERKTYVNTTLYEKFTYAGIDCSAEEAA

With `N#Cc1c(NC(=O)c2cccc3ccccc23)sc2c1CCCC2`, the residual activity in assay [1] came out at 96%; in [2], 78%; in assay [3], 82%; in assay [4], 72%; in assay [5], 76%; in assay [6] it was 100%. Moreover, the residual activity was determined as 96% in assay [7]; 94% in [8]; 69% in assay [9]; 81% in assay [10]; 87% in [11].

On to `O=c1cc(N2CCNCC2)oc2c(-c3ccccc3)cccc12`, for which the residual activity came to 92% in assay [1]; 78% in [2]; 104% in assay [3]; 105% in [4]; 84% in assay [12]; 92% in [13]. Also, the residual activity in assay [5] was 101%; in assay [14], 76%; in [7], 91%; in [15] it was 101%; in assay [16], 93%; in assay [17], 82%. In addition, the residual activity in [9] turned out to be 80%; in assay [18], 69%; in assay [19] it was 78%.

For the molecule `c1ccc(-c2cnc(Nc3ccc(OCCN4CCCC4)cc3)s2)cc1`, the residual activity in assay [1] was 4%; in [2], 0%; in [3] it was 81%; in assay [4] it was 76%; in [5], 115%; in assay [14], 76%. The residual activity in assay [6] stood at 105%; in assay [7], 81%; in [15], 100%; in assay [16] it was 78%; in assay [17] it was 74%; in assay [18] it was 114%. The residual activity in assay [19] worked out at 60%; in assay [10] it was 24%; in [11], 3%; in [20], 45%.

Consider `CCCC(=O)Oc1ccc2[nH]c(C(=O)c3cc4ccccc4[nH]3)cc2c1`, for which the residual activity in [1] was determined as 95%; in assay [2], 76%; in assay [3], 75%; in [4], 89%; in assay [12], 71%; in assay [13], 103%. Further, the residual activity in assay [5] is 98%; in assay [14], 79%; in [6], 100%; in [7], 90%; in [15], 93%; in assay [16], 82%. The residual activity in assay [17] was 96%; in [8], 85%; in assay [9] it was 94%; in assay [18], 78%; in assay [19], 49%; in [10], 87%. In addition, in [11], the residual activity was 87%.

On to `O=C1Nc2ccc(Cl)cc2/C1=C/c1cc(Cl)c(O)c(Cl)c1`, for which the residual activity worked out at 81% in [1]; 23% in assay [2]; 52% in assay [3]; 65% in assay [4]; 88% in assay [12]; 89% in [13]. For the same molecule, the residual activity came to 115% in assay [5]; 84% in assay [14]; 87% in assay [7]; 95% in assay [15]; 78% in [16]; 57% in assay [17]. For the same molecule, the residual activity in assay [8] was 89%; in assay [9] it was 70%; in [18] it was 75%; in assay [19], 51%; in [10] it was -1%; in assay [11], 2%. The residual activity in assay [20] was 38%.

`CCCCc1c(-c2ccc(OC)cc2)[nH]c2nccnc12`: the residual activity is 88% in assay [1]; 87% in assay [2]; 80% in assay [3]; 81% in assay [4]; 83% in [13]; 87% in assay [5]. The residual activity in assay [6] came out at 87%; in assay [7] it was 86%; in assay [15] it was 63%; in assay [16], 81%; in assay [8], 51%; in assay [9] it was 11%. Further, the residual activity in assay [18] came out at 105%; in [19] it was 82%; in assay [10], 61%; in assay [11], 57%; in assay [20], 70%.
